Screening data deposited in PubChem BioAssay by Sanford-Burnham Center for Chemical Genomics.
CYP2C19 activ: increases human CYP2C19 enzyme activity; 96,000 tested, under 10 active; P33261; activation factor at 5 µM; recombinant CYP2C19, luciferin-H EGE luminescence; hits give high values; 0 = fully inhibited enzyme, 1 = untreated enzyme;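 active = activation factor of at least 2 at 5 µM in the primary screen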;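 also: 0 = wells with 2.5 mM tranylcypromine and 1 = vehicle-only wells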
CYP2C9 inhib: blocks human cytochrome P450 2C9; P11712; CYP2C9 Supersomes, luciferin-H conversion, luminescence; inhibition, % at 5 µM; actives 20% (n = 96,000);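 active = blocking of liver enzyme CYP2C9 beyond about 50% at 5 µM, limit read from the data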
CYP2C19 inhib: human CYP2C19 inhibition; CYP2C19 Supersomes, luciferin-H EGE luminescence, 30 min; actives 21% (n = 96,000); P33261; inhibition, % at 5 µM;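 active = CYP2C19 inhibition above a set limit at 5 µM in the primary screen, cut at about 50% in these data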;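 also: plate controls were negative control wells for no effect and 2.5 mM tranylcypromine positive control for full effect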
Mac1 fbg inh: blocks human CD11b/CD18 adhesion to fibrinogen | inhibition, % at 10 µM | K562 CD11b/CD18 adhesion to fibrinogen, ATPlite luminescence; Mn2+ added to activate the integrin | actives 0.54% (n = 93,000) | P05107+P11215 | AID 1497;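 active = primary inhibition of 50% or more at 10 µM, then 40% or more on retest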
Target sequence (P05107 whole entry, looked up, other chains not shown): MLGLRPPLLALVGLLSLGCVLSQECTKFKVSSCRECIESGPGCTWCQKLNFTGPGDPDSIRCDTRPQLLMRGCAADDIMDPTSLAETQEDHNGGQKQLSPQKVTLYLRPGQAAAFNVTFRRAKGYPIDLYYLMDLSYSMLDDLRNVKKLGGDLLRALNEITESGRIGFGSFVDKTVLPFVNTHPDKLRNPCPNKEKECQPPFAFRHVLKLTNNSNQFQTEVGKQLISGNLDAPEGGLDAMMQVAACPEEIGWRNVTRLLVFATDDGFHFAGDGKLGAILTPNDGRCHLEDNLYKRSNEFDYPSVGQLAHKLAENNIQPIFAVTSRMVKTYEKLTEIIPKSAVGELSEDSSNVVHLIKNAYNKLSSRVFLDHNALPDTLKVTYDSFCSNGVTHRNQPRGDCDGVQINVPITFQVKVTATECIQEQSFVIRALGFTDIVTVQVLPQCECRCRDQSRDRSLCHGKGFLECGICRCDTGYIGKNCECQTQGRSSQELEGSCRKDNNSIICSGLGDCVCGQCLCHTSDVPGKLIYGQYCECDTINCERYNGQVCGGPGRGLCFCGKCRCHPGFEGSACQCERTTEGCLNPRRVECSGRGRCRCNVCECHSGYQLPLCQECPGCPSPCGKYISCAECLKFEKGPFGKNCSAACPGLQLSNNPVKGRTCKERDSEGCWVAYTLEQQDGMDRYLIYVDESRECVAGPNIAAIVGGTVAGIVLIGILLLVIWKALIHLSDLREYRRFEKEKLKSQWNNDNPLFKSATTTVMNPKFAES
Mac1 fbg enh: enhancers of human CD11b/CD18 binding to fibrinogen | P05107+P11215 | K562 CD11b/CD18 adhesion to fibrinogen, ATPlite luminescence | activation, % at 10 µM | actives 0.07% (n = 93,000);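 active = 10 µM primary screen giving 50% or more activity, confirmed by 40% or more on retest at that dose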
CYP2C9 act: CYP2C9 (human) activation | actives 1.4% (n = 96,000) | activation factor at 5 µM | recombinant CYP2C9, luciferin-H conversion, luminescence; hits give high values; factor 1 = untreated enzyme, 0 = blocked | AID 1024;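 active = activation factor of 2 or more for CYP2C9 at a 5 µM dose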;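 also: 0 = sulfaphenazole-blocked wells and 1 = vehicle-only wells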
The depositor's hits bear a star. Rows were chosen to be rich in hits. Some 28% of all compounds tested hit in one or more screens of this group.

Results for CC(C)CC(=O)Nc1ccccc1N1CCN(C(=O)c2ccccc2)CC1 ?
CYP2C19 activ: 0.2; CYP2C9 inhib: 76*; CYP2C19 inhib: 77*; Mac1 fbg inh: 3; Mac1 fbg enh: -1; CYP2C9 act: 0.2

Results for Cc1cccc(C(=O)N2c3ccccc3C(=O)OC2c2ccc3c(c2)OCO3)c1 (stereo unspecified) ?
CYP2C19 activ: 0.7; CYP2C9 inhib: 58*; CYP2C19 inhib: 27; CYP2C9 act: 0.4

How did O=C1CN(c2nnnn2-c2ccccc2)CCN1 do in these assays?
CYP2C19 activ: 1.2; CYP2C9 inhib: -8; CYP2C19 inhib: -17; Mac1 fbg inh: -10; Mac1 fbg enh: 0; CYP2C9 act: 1.1

How did O=S(=O)(/C=C/c1ccccc1)N1CCN(c2cccc(Cl)c2)CC1 do in these assays?
CYP2C19 activ: 0.1; CYP2C9 inhib: 76*; CYP2C19 inhib: 93*; Mac1 fbg inh: 4; Mac1 fbg enh: 9; CYP2C9 act: 0.2

What do the screens show for `Cc1nnc(SCc2ccccc2)nc1/C=C/NOCc1ccc(Cl)cc1Cl`?
CYP2C19 activ: 0.2; CYP2C9 inhib: 88*; CYP2C19 inhib: 79*; Mac1 fbg inh: -24; Mac1 fbg enh: 0; CYP2C9 act: 0.1

How did COc1ccccc1N1C(=O)C2ON(c3ccccc3)C(c3ccc(N(C)C)cc3)C2C1=O (stereo unspecified) do in these assays?
Mac1 fbg inh: -2; Mac1 fbg enh: -2

What do the screens show for `CCOC(=O)C1=C(C)NC(=O)NC1c1ccccc1Cl` (stereo unspecified)?
CYP2C19 activ: 1; CYP2C9 inhib: 32; CYP2C19 inhib: 5; Mac1 fbg inh: -8; Mac1 fbg enh: 2; CYP2C9 act: 0.7

Results for CC(C)CC(=O)Nc1nc(=S)ss1 ?
CYP2C19 activ: 0.6; CYP2C9 inhib: 69*; CYP2C19 inhib: 43; Mac1 fbg inh: 75*; Mac1 fbg enh: -6; CYP2C9 act: 0.3

Results for COc1ccc(-n2nc(C(=O)NCC(=O)NCC3CCCO3)c3ccccc3c2=O)c(OC)c1 (stereo unspecified) ?
CYP2C19 activ: 1.1; CYP2C9 inhib: 37; CYP2C19 inhib: -6; Mac1 fbg inh: 13; Mac1 fbg enh: -2; CYP2C9 act: 0.6

How did OC(COc1c(Cl)cc(Cl)cc1Cl)CN1CCCCC1 (stereo unspecified) do in these assays?
CYP2C19 activ: 0.5; CYP2C9 inhib: 9; CYP2C19 inhib: 47; Mac1 fbg inh: -6; Mac1 fbg enh: -2; CYP2C9 act: 0.9

How did O=C(CSC1=NCCS1)Nc1ccc(S(=O)(=O)NC2CCCCC2)cc1 do in these assays?
CYP2C19 activ: 0.8; CYP2C9 inhib: 56*; CYP2C19 inhib: 24; Mac1 fbg inh: -2; Mac1 fbg enh: -12; CYP2C9 act: 0.4

What do the screens show for `CC(C)CSc1nc2ccccc2n1CC(N)=O`?
CYP2C19 activ: 0.9; CYP2C9 inhib: -12; CYP2C19 inhib: 7; Mac1 fbg inh: 12; Mac1 fbg enh: 5; CYP2C9 act: 1.1

How did CCCC(C(=O)NCc1ccco1)N(C(=O)CNS(=O)(=O)c1ccccc1)c1ccccc1OC (stereo unspecified) do in these assays?
CYP2C19 activ: 0.6; CYP2C9 inhib: 12; CYP2C19 inhib: 40; Mac1 fbg inh: -2; Mac1 fbg enh: 10; CYP2C9 act: 0.9

What do the screens show for `Cc1cc2n(n1)C(c1c[nH]c3ccccc13)Nc1ccccc1-2` (stereo unspecified)?
CYP2C19 activ: 0.8; CYP2C9 inhib: 81*; CYP2C19 inhib: 22; Mac1 fbg inh: 2; Mac1 fbg enh: -5; CYP2C9 act: 0.2

Results for CCN(CC(=O)Nc1ccccc1C(=O)OC)S(=O)(=O)c1ccc(OC)cc1 ?
CYP2C19 activ: 0.4; CYP2C9 inhib: -26; CYP2C19 inhib: 65*; Mac1 fbg inh: -15; Mac1 fbg enh: 11; CYP2C9 act: 1.3

How did O=C(O)CCC(=O)N1CCc2cc(S(=O)(=O)N(CCc3ccccc3)Cc3ccccc3)ccc21 do in these assays?
CYP2C19 activ: 1; CYP2C9 inhib: 12; CYP2C19 inhib: 0; Mac1 fbg inh: 18; Mac1 fbg enh: 11; CYP2C9 act: 0.9

How did COc1ccc(C)cc1NC(=O)CSc1nnc(-c2ccco2)n1Cc1ccco1 do in these assays?
CYP2C19 activ: 0.7; CYP2C9 inhib: 20; CYP2C19 inhib: 27; Mac1 fbg inh: 8; Mac1 fbg enh: 5; CYP2C9 act: 0.8

How did COc1ccc(N(CC(=O)NCc2ccccc2)S(=O)(=O)c2c(C)noc2C)cc1 do in these assays?
CYP2C19 activ: 0.1; CYP2C9 inhib: 44; CYP2C19 inhib: 91*; Mac1 fbg inh: -6; Mac1 fbg enh: 0; CYP2C9 act: 0.6

How did COc1ccc(N=C2C(=Nc3ccc(OC)cc3)N(c3ccc(OC)cc3)C(=S)N2C)cc1 do in these assays?
CYP2C19 activ: 0.3; CYP2C9 inhib: 53*; CYP2C19 inhib: 68*; Mac1 fbg inh: 0; Mac1 fbg enh: -2; CYP2C9 act: 0.5
